Experimental findings from PubChem BioAssay (EPA / NIEHS) are described below.

A short description of experiment [1]: BSK_LPS_PGE2: BioMAP Diversity Plus: LPS Assay for Prostaglandin E2 (PGE2) Biomarker Activity (AID 2283082). Particulars: primary human HUVEC with PBMC; actives raise or lower the signal. The procedure, abridged: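 PGE2 release measured by ELISA in an LPS-activated co-culture of human umbilical vein endothelial cells and peripheral blood mononuclear cells, read at 24 h post-dosing. DMSO served as baseline for bidirectional curve fitting.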

Read-out in experiment [2]: Macrophage colony-stimulating factor (MCSF), CSF1 (gene 1435)
Description: BSK_LPS_MCSF: BioMAP Diversity Plus: LPS Assay for Macrophage colony-stimulating factor (MCSF) Biomarker Activity (AID 2283083). Conditions: primary human HUVEC with PBMC; actives raise or lower the signal. The procedure, abridged:
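Human umbilical vein endothelial cells co-cultured with peripheral blood mononuclear cells were exposed to compound for 24 h. M-CSF levels were measured by ELISA, and bidirectional curve fitting used DMSO as the negative control and baseline.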

Read-out in experiment [3]: Tissue Factor, F3 (gene 2152)
Description: BSK_LPS_TissueFactor: BioMAP Diversity Plus: LPS Assay for Tissue Factor Biomarker Activity (AID 2283084). Conditions: primary human HUVEC with PBMC; actives raise or lower the signal. The procedure, abridged:
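Human umbilical vein endothelial cells co-cultured with peripheral blood mononuclear cells were dosed and stimulated with LPS. Cell-surface CD142 was quantified by ELISA at 24 h. Activity was fitted bidirectionally against DMSO baseline.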

Read-out in experiment [4]: Tumor necrosis factor (Homo sapiens) (UniProt P01375)
Description: BSK_LPS_TNFa: BioMAP Diversity Plus: LPS Assay for Tumour Necrosis Factor alpha (TNFa) Biomarker Activity (AID 2283085).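 As to AC50: TNFa protein level quantified by ELISA in the co-culture.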 Particulars: primary human HUVEC with PBMC; actives raise or lower the signal. Put shortly:
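TNFa was quantified by ELISA in LPS-activated co-cultures of human endothelial cells and PBMC, 24 h post-dosing. Both increases and decreases versus DMSO were fitted.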

Read-out in experiment [5]: Vascular cell adhesion molecule 1 (VCAM1), VCAM1 (gene 7412)
Description: BSK_LPS_VCAM1: BioMAP Diversity Plus: LPS Assay for Vascular cell adhesion molecule 1 (VCAM1) Biomarker Activity (AID 2283086). Conditions: primary human HUVEC with PBMC; actives raise or lower the signal. The procedure, abridged:
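VCAM-1 quantified by ELISA in an LPS-activated co-culture of human endothelial cells and peripheral blood mononuclear cells, read 24 h post-treatment. Fitted in both directions versus DMSO; parallel SRB staining flags overt cytotoxicity.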

Read-out in a further experiment: CD38, CD38 (gene 952)
The experiment can be described thus: BSK_SAg_CD38: BioMAP Diversity Plus: SAg Assay for CD38 Biomarker Activity (AID 2283087). Conditions: primary human HUVEC with PBMC; actives raise or lower the signal. The procedure, abridged:
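CD38 quantified by ELISA (fluorescence) in a superantigen-activated endothelial cell–PBMC co-culture at 24 h post-dose. Activity fitted in both directions relative to DMSO; parallel SRB and Alamar Blue cytotoxicity read-outs.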

Read-out in another experiment: CD40, CD40 (gene 958)
Description: BSK_SAg_CD40: BioMAP Diversity Plus: SAg Assay for CD40 Biomarker Activity (AID 2283088). Conditions: primary human HUVEC with PBMC; actives raise or lower the signal. Put shortly: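 Human umbilical vein endothelial cells co-cultured with PBMC; CD40 levels measured by ELISA with fluorescence read-out 24 h after chemical dosing. Gain or loss of signal fitted bidirectionally against DMSO baseline.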

Read-out in a further experiment: CD69, CD69 (gene 969)
Description: BSK_SAg_CD69: BioMAP Diversity Plus: SAg Assay for CD69 Biomarker Activity (AID 2283089).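 As to AC50: cell surface CD69 protein quantified by ELISA with fluorescence detection.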 Particulars: primary human HUVEC with PBMC; actives raise or lower the signal. The procedure, abridged:
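ELISA, fluorescence read-out: CD69 on human umbilical vein endothelial cell + PBMC co-culture, 24 h post-dosing. Gain or loss of signal fitted bidirectionally against DMSO baseline.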

Read-out in experiment [6]: Monocyte Chemoattractant Protein-1 (MCP1), CCL2 (gene 6347)
Description: BSK_SAg_MCP1: BioMAP Diversity Plus: SAg Assay for Monocyte Chemoattractant Protein-1 (MCP1) Biomarker Activity (AID 2283090). Conditions: primary human HUVEC with PBMC; actives raise or lower the signal. The procedure, abridged:
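Values derive from bidirectional fitting of ELISA-measured MCP1 against DMSO controls. Readings were taken 24 h after dosing human vascular endothelial cells co-cultured with peripheral blood mononuclear cells under superantigen stimulation.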

Read-out in experiment [7]: E-selectin (Homo sapiens) (UniProt P16581)
Description: BSK_SAg_Eselectin: BioMAP Diversity Plus: SAg Assay for Eselectin Biomarker Activity (AID 2283091). Particulars: primary human HUVEC with PBMC; actives raise or lower the signal. Put shortly: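 HUVEC co-cultured with PBMC, compound dosed then read at 24 h; E-selectin measured by ELISA. Activity fitted bidirectionally against DMSO as negative control and baseline.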

Read-out in experiment [8]: Monokine induced gamma interferon (MIG), CXCL9 (gene 4283)
The experiment can be described thus: BSK_SAg_MIG: BioMAP Diversity Plus: SAg Assay for Monokine induced gamma interferon (MIG) Biomarker Activity (AID 2283092). Conditions: primary human HUVEC with PBMC; actives raise or lower the signal. Put shortly:
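ELISA readout of MIG/CXCL9; primary human umbilical vein endothelial cells co-cultured with peripheral blood mononuclear cells; 24 h post-dose; gain/loss fit vs DMSO baseline.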

Experiment [9] is described as follows: BSK_SAg_PBMCCytotoxicity: PBMC Cytotoxicity Assessment in the BioMAP Diversity Plus: SAg Assay (AID 2283093).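 Also: PBMC viability measured as Alamar Blue reduction fluorescence at 546/580 nm; fitted both ways against DMSO so a hit may be loss or gain of signal.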 Conditions: primary human HUVEC with PBMC. The procedure, abridged:
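Alamar Blue reduction (6 h, 546/580 nm) reports PBMC cytotoxicity after 90 h superantigen activation (SEB, TSST-1; 20 ng/mL final each) with 1 h compound pre-treatment. Gain or loss of signal fitted versus DMSO.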

Read-out in experiment [10]: Interleukin-8 (IL8), CXCL8 (gene 3576)
The experiment can be described thus: BSK_SAg_IL8: BioMAP Diversity Plus: SAg Assay for Interleukin-8 (IL8) Biomarker Activity (AID 2283094). Particulars: primary human HUVEC with PBMC; actives raise or lower the signal. The procedure, abridged:
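ELISA readout of IL-8 from a superantigen-activated endothelial/PBMC primary human co-culture, taken 24 h post-dosing and fitted in both directions against DMSO; parallel SRB total-protein staining flags overt cytotoxicity.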

Experiment [11] is described as follows: BSK_SAg_Proliferation: Cell Proliferation Assessment in the BioMAP Diversity Plus: SAg Assay (AID 2283095).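 Also: relative cell number as total protein by SRB absorbance in sub-confluent culture.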 Particulars: primary human HUVEC with PBMC. The procedure, abridged: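 Relative cell number in the endothelial cell/PBMC co-culture was quantified at 96 h by SRB staining (0.1% SRB, 10% TCA fixation, read at 560 nm). Curves were fitted in both directions relative to DMSO baseline.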

The nature of experiment [12]: BSK_SAg_SRB: Viability Assessment in the BioMAP Diversity Plus: SAg Assay (AID 2283096).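 Also: cells read one day after compound addition; hits may be either gain or loss of signal compared with DMSO.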 Conditions: primary human HUVEC with PBMC. The procedure, abridged: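 This overt-cytotoxicity endpoint quantifies protein in human endothelial/PBMC co-cultures at 24 h using SRB absorbance (560 nm) after trichloroacetic acid fixation. Values reflect signal change from the DMSO negative control, fitted bidirectionally.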

Experiment [13] has as its target human CYP1A1, CYP1A1 (gene 1543) (UniProt P04798). The experiment can be described thus: NVS_ADME_hCYP1A1: NovaScreen (NVS) CYP450-related Enzyme Activity (ADME) Assay for human CYP1A1 (AID 2283100; active = hit-call score of the fitted dose curve at least 0.9, where 1 is the maximum). Put shortly: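 Cell-free fluorescence assay of recombinant human CYP1A1 activity with a specific substrate, read 1 h after dosing. Compounds were screened in duplicate at 10 uM, then hits tested in concentration-response up to 20 uM; acetonitrile served as baseline.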

Records with an inconclusive call do not appear. Active and inactive are the calls of the source. The calls were made as follows, unless noted: active = hit-call score of the fitted dose curve at least 0.9, where 1 is the maximum; inactive = score below 0.9.

What is called AC50 is the concentration giving half of the maximal activity seen.

Chain of E-selectin (Homo sapiens) (P16581 whole entry, looked up): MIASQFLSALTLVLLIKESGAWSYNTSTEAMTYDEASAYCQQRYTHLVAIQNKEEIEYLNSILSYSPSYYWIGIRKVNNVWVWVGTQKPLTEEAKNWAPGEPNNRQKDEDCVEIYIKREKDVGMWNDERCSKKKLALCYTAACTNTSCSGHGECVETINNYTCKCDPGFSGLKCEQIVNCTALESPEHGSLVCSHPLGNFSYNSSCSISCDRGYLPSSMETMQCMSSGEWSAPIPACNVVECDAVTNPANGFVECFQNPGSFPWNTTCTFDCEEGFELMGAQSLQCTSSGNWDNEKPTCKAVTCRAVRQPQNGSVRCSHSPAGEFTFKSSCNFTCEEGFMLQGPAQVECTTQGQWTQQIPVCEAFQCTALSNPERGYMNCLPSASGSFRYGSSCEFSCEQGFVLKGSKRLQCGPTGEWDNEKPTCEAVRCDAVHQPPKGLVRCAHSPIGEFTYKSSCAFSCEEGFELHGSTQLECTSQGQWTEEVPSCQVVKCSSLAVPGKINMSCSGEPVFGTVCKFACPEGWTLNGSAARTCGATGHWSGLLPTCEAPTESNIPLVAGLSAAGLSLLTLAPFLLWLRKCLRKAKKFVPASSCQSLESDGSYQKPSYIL
Chain of Tumor necrosis factor (Homo sapiens) (P01375 whole entry, looked up): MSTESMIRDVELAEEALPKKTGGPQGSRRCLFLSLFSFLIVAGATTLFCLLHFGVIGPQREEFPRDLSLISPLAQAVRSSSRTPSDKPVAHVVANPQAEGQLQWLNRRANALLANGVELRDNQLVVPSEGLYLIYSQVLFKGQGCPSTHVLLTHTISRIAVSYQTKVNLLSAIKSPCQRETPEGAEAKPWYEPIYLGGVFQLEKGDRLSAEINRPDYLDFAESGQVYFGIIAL
Chain of human CYP1A1, CYP1A1 (gene 1543) (P04798 whole entry, looked up): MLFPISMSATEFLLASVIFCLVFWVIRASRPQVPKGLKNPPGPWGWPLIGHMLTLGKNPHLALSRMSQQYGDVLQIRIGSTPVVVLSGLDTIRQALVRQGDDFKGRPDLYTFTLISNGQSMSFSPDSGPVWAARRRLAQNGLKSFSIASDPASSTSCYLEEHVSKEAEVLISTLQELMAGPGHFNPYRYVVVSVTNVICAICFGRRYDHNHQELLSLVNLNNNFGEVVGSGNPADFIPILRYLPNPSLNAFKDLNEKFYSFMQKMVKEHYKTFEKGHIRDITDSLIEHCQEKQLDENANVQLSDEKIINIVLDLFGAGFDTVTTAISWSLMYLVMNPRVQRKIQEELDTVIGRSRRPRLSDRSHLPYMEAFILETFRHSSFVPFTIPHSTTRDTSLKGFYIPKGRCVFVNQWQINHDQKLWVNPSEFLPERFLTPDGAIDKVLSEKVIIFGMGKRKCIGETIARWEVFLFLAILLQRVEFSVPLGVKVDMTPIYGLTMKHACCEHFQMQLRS

Turning to `CCCCCCCCCCCCc1ccccc1`, the outcome was “inactive” in experiment [1]; “inactive” in experiment [2]; “inactive” in experiment [3]; “inactive” in experiment [4]; “inactive” in [5]; “inactive” with CD38, CD38 (gene 952). Moreover, the outcome with CD69, CD69 (gene 969) was “inactive”; in [6], “inactive”; in experiment [7] it was “inactive”; in experiment [8], “inactive”; in experiment [9], “inactive”; in experiment [10], “inactive”. In addition, the outcome in experiment [11] and in experiment [12] was inactive. The half-maximal activity concentration (AC50) with CD40, CD40 (gene 958) was 31.8 µM (active).

Consider `COCCOc1cc2cc(C(=O)NC3CCN(C(C)C)CC3)n(CC(=O)Nc3ccc(Cl)cn3)c2cn1`, for which the outcome is “inactive” in experiment [1]; “inactive” in experiment [2]; “inactive” in experiment [3]; “inactive” in [4]; “inactive” in experiment [5]; “inactive” with CD38, CD38 (gene 952). Moreover, the outcome in the experiment with CD40, CD40 (gene 958) is “inactive”; with CD69, CD69 (gene 969) it was “inactive”; in [6], “inactive”; in experiment [7], “inactive”; in experiment [8], “inactive”; in [9] it was “inactive”. The outcome in experiment [10], in experiment [11] and in experiment [12] was inactive.

Take `CCCCCCCCO`: the outcome in experiment [1] is “inactive”; in [2], “inactive”; in experiment [3], “inactive”; in experiment [4], “inactive”; in experiment [5], “inactive”; in the experiment with CD38, CD38 (gene 952), “inactive”. For the same molecule, the outcome with CD40, CD40 (gene 958) was “inactive”; with CD69, CD69 (gene 969), “inactive”; in [6] it was “inactive”; in [7] it was “inactive”; in experiment [8], “inactive”; in experiment [9], “inactive”. For the same molecule, the result in [10], in experiment [11] and in experiment [12] was inactive.

With `CC[C@H]1OC(=O)[C@H](C)[C@@H](O[C@H]2C[C@@](C)(OC)[C@@H](O)[C@H](C)O2)[C@H](C)[C@@H](O[C@@H]2O[C@H](C)C[C@H](N(C)C)[C@H]2O)[C@](C)(O)C[C@@H](C)C(=O)[C@H](C)[C@@H](O)[C@]1(C)O`, the outcome was “inactive” in experiment [1]; “inactive” in [2]; “inactive” in experiment [3]; “inactive” in experiment [4]; “inactive” in experiment [5]; “inactive” with CD38, CD38 (gene 952). Also, the outcome is “inactive” with CD40, CD40 (gene 958); “inactive” with CD69, CD69 (gene 969); “inactive” in [6]; “inactive” in experiment [7]; “inactive” in [8]; “inactive” in [9]. Moreover, the outcome in [10], in [11] and in experiment [12] was inactive.

`Clc1nc(Cl)c(Cl)c(Cl)c1Cl`: the AC50 in [1] was 15.1 µM (active); in [2], 32.2 µM (active); in [3], 33.1 µM (active); in experiment [4], 31.7 µM (active); in [5], 32.3 µM (active); in the experiment with CD38, CD38 (gene 952) it was 34.4 µM (active). Besides, the half-maximal activity concentration (AC50) with CD40, CD40 (gene 958) was 30 µM (active); with CD69, CD69 (gene 969), 26.3 µM (active); in [6] it was 31.4 µM (active); in experiment [7], 25.1 µM (active); in experiment [8] it was 31.2 µM (active); in [10], 14.4 µM (active). In experiment [11], the AC50 is 23.3 µM (active). In addition, the outcome in experiment [9] and in [12] was inactive.

As for `C=CCCCCCCCCC(=O)O`, the values for the concentration at half-maximal activity (AC50) in [1] and in [4] were 8.17 µM (active) and 0.74 µM (active), respectively. Besides, the outcome is “inactive” in experiment [2]; “inactive” in experiment [3]; “inactive” in experiment [5]; “inactive” with CD38, CD38 (gene 952); “inactive” with CD40, CD40 (gene 958); “inactive” with CD69, CD69 (gene 969). Besides, the result in experiment [6], in experiment [7], in experiment [8], in experiment [9], in [10] and in experiment [11] was inactive. For the same molecule, the outcome in experiment [12] was inactive.

For `CC(C)=CCCC(C)CCO` (stereo unspecified), the outcome is “inactive” in experiment [1]; “inactive” in experiment [2]; “inactive” in experiment [3]; “inactive” in [4]; “inactive” in [5]; “inactive” with CD38, CD38 (gene 952). Further, the outcome is “inactive” with CD40, CD40 (gene 958); “inactive” with CD69, CD69 (gene 969); “inactive” in [6]; “inactive” in experiment [7]; “inactive” in experiment [8]; “inactive” in experiment [9]. The result in experiment [10], in experiment [11], in experiment [12] and in experiment [13] was inactive.
